# Bioassay records from PubChem.
# The list is not random: actives were taken first. Their share in the collection is about 7.2%.
# Efflux pump mplx = blocks antifungal efflux pumps in multiplex yeast assay; S. cerevisiae Candida pump triplex, Nile Red efflux; inhibition, % at 10 µM; AID 485275; 330,000 compounds, 0.44% hits;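 active = plate passing quality check with inhibition over a set limit, or well fluorescence over plate mean plus 4 SD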;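 note: Nile Red retained in pooled yeast measured as flow cytometry median fluorescence; higher means more Nile Red kept so more efflux inhibition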
# VLA-4 inh = inhibition in a human VLA-4 binding assay; VLA-4 expressing cells, ligand binding flow cytometry; inhibition, % (about 7 µM as worked out from the volumes in the protocol); 330,000 compounds, 0.2% hits; in the data active = inhibition above about 50%
# SUMO Mot1 rescue = blocks SUMOylation pathway, rescuing yeast Mot1-301 growth; AID 2716; S. cerevisiae Mot1-301 growth rescue, ATP luminescence, 38.5C; percent above DMSO median, 100 means doubled; growth rescue, % at 18.8 µM; 320,000 compounds, 1% hits;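 active = every valid replicate shows activation above 250% relative to neutral control wells; inactive = the rest, any valid replicate at or below 250%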
# ALR inh = blocks human ALR sulfhydryl oxidase activity; inhibition, % (test concentration not listed); P55789; 290,000 compounds, 3.8% hits; purified ALR, DTT oxidation, H2O2 HRP-luminol luminescence;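 active = mean replicate inhibition above about 79%, with every replicate also reaching it, limit read from the data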
# Target sequence (P55789 whole entry, looked up): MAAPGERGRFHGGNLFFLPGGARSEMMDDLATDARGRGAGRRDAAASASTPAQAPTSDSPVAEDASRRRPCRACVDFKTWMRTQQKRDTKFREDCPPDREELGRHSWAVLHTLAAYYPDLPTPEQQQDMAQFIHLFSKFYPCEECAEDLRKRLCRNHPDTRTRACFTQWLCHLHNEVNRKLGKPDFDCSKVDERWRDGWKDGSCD
# A1 inh = inhibitors of the anti-apoptotic protein A1, read as caspase activation; MEF A1-2A-BIM cells, Caspase-Glo 3/7 luminescence, 3 h; percent of clofoctol response, vehicle zero; caspase activation, % (test concentration not listed); 330,000 compounds, 0.066% hits; AID 2462;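 active = over half of replicate activation scores above 10%, or exactly half above 10 with the replicate mean above 10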
# AHR act = human AHR activation | AHR-responsive luciferase reporter cells, luminescence | activation, % at 5 µM | 320,000 compounds, 2.5% hits | AID 2796; in the data active = activation above about 47%
# A number is an active result; i = inactive; ? = inconclusive; nt = no result shown; ! = not active in a repeat.
SMILES,Efflux pump mplx,VLA-4 inh,SUMO Mot1 rescue,ALR inh,A1 inh,AHR act
O=C(CCCn1c(=S)[nH]c2cc3c(cc2c1=O)OCO3)N1CCN(c2ccc(Cl)cc2)CC1,i,i,i,i,i,i
Cc1[nH]c2ccccc2c1C(c1ccccn1)N1CCC(C(N)=O)CC1 (centres undefined),i,i,i,98,i,i
CCN(Cc1ccccc1)C(=O)c1ccc(N(C)S(=O)(=O)c2ccc(C)cc2)cc1,i,i,i,i,i,i
NC(=O)CSc1nnc(-c2ccccc2F)n1C1CC1,i,i,i,i,i,i
O=C(COC(=O)c1ccc(O)cc1O)NC1CCCCCC1,i,i,nt,nt,nt,i
O=C(CC(SCc1ccco1)c1ccc(O)cc1)c1cccs1 (centres undefined),i,i,600,96,i,i
COc1cccc(OC)c1OCCCCCc1c(C)n[nH]c1C,i,i,i,i,i,i
COc1ccc(NC(=O)c2ccco2)cc1NC(=O)c1cc2ccccc2o1,i,i,i,i,i,62
O=C(NN1CCOCC1)c1cc(-c2ccc(Br)cc2)nc2ccccc12,i,i,i,i,i,58
COc1cc(/C=N/Nc2ccc(Cl)c(C(=O)O)c2)ccc1OC(=O)c1ccc(F)cc1,i,i,i,i,i,i
C(=N\Nc1nc2ccccc2[nH]1)/c1cccc2cccnc12,i,i,i,i,i,i
O=C(Nc1ccccc1F)c1cc(-c2ccco2)nc2ccccc12,i,i,i,i,i,59.5
COC(=O)C(C)Sc1ncnc2c1nnn2-c1ccc(F)cc1 (centres undefined),i,i,nt,98,i,i
CSc1nc(=S)c2[nH]c(=S)[nH]c2[nH]1,i,i,i,99,i,nt
COc1ccc(C(=O)N2CCN=C2c2ccccc2)cc1OC,i,i,i,i,i,i
CCOC(=O)c1c(C)[nH]c(C)c1-c1ccccc1OC,i,i,i,i,i,i
CCCCCOC(=O)c1[nH]c2c(c1C)C(=O)CC(c1ccco1)C2 (centres undefined),i,i,i,i,i,140
CCCCOc1ccc(Br)cc1/C(C)=N/NC1=NCCN1,i,i,i,i,i,56.8
Cc1[nH]c2ccccc2c1C(c1ccncc1)N1CCC(C)CC1 (centres undefined),i,i,i,97,i,i
CCCCNC(=O)c1cc2c(-c3ccc(Cl)cc3)nn(C)c2s1,i,i,i,i,i,50
O=C(O)c1ccc(-c2nc3scc(-c4ccccc4)c3c(=O)[nH]2)cc1,i,i,i,i,i,i
Cc1ccccc1OCC(=O)Nc1ccc2c(c1)n(C)c(=O)n2C,i,i,i,i,i,i
Cn1cnc2cc(NCc3ccc(Cl)cc3)ccc21,i,i,i,94,i,56
FC(F)(F)c1ccc2c(c1)N1CCCC1CN2 (centres undefined),i,i,i,i,i,i
O=c1c(/C=N/OCc2ccc(Cl)cc2Cl)c[nH]n1-c1cccc(Cl)n1,i,i,i,98,i,i
SMILES,Efflux pump mplx,VLA-4 inh,SUMO Mot1 rescue,ALR inh,A1 inh,AHR act
CCCOc1ccc(C(=O)Nc2ccc(S(=O)(=O)NC3=NCCCCC3)cc2)cc1,i,i,i,i,i,i
CCOC(=O)C1C(=O)OC(C)(C)C1C(C)C(=O)c1ccc(C)cc1C (centres undefined),i,i,i,i,i,i
O=[N+]([O-])c1cc(C(F)(F)F)ccc1NC1CCN(Cc2ccccc2)C1 (centres undefined),i,i,262.2,i,i,i
CCOC(=O)c1ccc(Nc2nc(-c3cccnc3)nc3ccccc23)cc1,i,i,i,i,i,i
CCN(CC(=O)NCC1CCCO1)S(=O)(=O)c1ccc(Cl)cc1 (centres undefined),i,i,i,i,i,i
COc1ccc(-c2[nH]ncc2/C=N\NC(=O)c2ccc(Br)o2)cc1OC,i,i,i,i,i,60
CC1Cc2ccccc2N1CC(=O)Nc1ccc(S(=O)(=O)N(C)C)cc1 (centres undefined),i,i,i,i,i,i
CC(C)CCNC(=O)CN(C(=O)CCC(=O)Nc1nccs1)c1ccc2c(c1)OCCO2,i,i,i,i,i,i
C=CCN(CC=C)S(=O)(=O)c1ccc(C(=O)Nc2nnc(COC)o2)cc1,i,i,i,?,i,i
CC(C)OP(=O)(OC(C)C)C(Nc1ccccc1)c1cccc2c1OCO2 (centres undefined),i,i,279,i,i,i
CCc1ccc2nc3n[nH]c(N)c3cc2c1,i,i,nt,90.2,i,i
CCCCCCCCSc1nnc(CSc2nc3nc(C)cc(C)n3n2)o1,i,i,i,i,i,i
Cc1ccccc1OCC(=O)N(Cc1cccs1)C1CCS(=O)(=O)C1 (centres undefined),i,i,i,97.0,i,i
NS(=O)(=O)c1ccc(S(=O)(=O)N2CCCC2)cc1,i,i,i,nt,i,i
O=C(Cc1cccc(F)c1F)NC1CCCN(Cc2ccc(Cl)cc2)C1 (centres undefined),i,i,i,i,i,i
Cc1[nH]c(C(=O)O)c(C)c1C(=O)OC(C)C,i,i,i,i,i,i
Cc1cc(SCC(=O)NC(=O)NCc2ccco2)nc2c(C)cccc12,i,i,i,i,i,i
COc1cccc(CN2CCNC(=O)C2CC(=O)N2CCCCO2)c1OC (centres undefined),i,i,i,i,i,i
Cc1ccc(S(=O)(=O)CCC(=O)OCC(=O)NCc2ccc(Cl)cc2)cc1,i,i,i,i,i,i
COc1cc(/C=N/NC(=O)C[n+]2ccccc2)cc(OC)c1OC(C)=O,i,i,i,nt,i,i
Cc1ccc(C(=O)Nc2nc3nc(-c4ccccc4)cc(=O)n3[nH]2)cc1,i,i,i,92,i,i
CCCCC(=O)Nc1nnc(SCC(=O)NCC2CCCO2)s1 (centres undefined),i,i,i,i,i,i
COc1cc(C(=O)C(=O)c2ccc(O)c(OC)c2)ccc1O,i,i,i,100,i,i
Cc1ccc(S(=O)(=O)N(C)c2ccc(OCC(=O)Nc3nc4c(ccc5ccccc54)s3)cc2)cc1,i,i,i,84,i,47
C[C@]12C[C@H](O)[C@@H]3c4ccc(O)cc4CCC3[C@@H]1CCC2=O (some centres undefined),i,i,i,nt,i,i
CC(=O)Nc1ccc(SCC(=O)Nc2ccccc2N2CCOCC2)cc1,i,i,i,i,i,i
Cc1ccc(S(=O)(=O)N(C)C)cc1N,i,i,i,i,i,i
Cc1nnc(SCc2cccc([N+](=O)[O-])c2)[nH]c1=O,i,i,i,99.0,i,i
COc1cc(NS(=O)(=O)c2ccc(NC(=O)CSC3=NCCS3)cc2)nc(OC)n1,i,i,i,98.9,i,i
N#CC(NC(=O)OCc1ccccc1)c1ccccc1 (centres undefined),i,i,i,i,i,i
